OTUD3 block = inhibitors of human OTUD3 deubiquitinase. OTU domain-containing protein 3 (Homo sapiens), Q5T2D3. purified OTUD3, Ub-rhodamine fluorescence, 2 h. inhibition, % at 25 µM. 0.7% of 47,000 active. AID 1645858, 2021
Target sequence (Q5T2D3 whole entry, looked up, the tested form may be a part): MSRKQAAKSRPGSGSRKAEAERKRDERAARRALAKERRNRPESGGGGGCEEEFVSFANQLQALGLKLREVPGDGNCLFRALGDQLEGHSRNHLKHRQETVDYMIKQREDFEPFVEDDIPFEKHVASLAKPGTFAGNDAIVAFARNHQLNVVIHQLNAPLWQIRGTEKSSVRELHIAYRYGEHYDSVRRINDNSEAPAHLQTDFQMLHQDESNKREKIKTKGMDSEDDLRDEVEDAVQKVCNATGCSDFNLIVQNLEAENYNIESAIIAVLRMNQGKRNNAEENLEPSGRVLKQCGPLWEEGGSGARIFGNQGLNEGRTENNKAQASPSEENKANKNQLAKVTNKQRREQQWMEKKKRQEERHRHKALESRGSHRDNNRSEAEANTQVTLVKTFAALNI
USP28 block = inhibitors of human USP28 deubiquitinase; Ubiquitin carboxyl-terminal hydrolase 28 (Homo sapiens), Q96RU2; purified USP28, Ub-rhodamine cleavage fluorescence, 30 min; inhibition, % at 25 µM; 3% of 47,000 active
Hits are given with their value; – = inactive; · = not tested or not shown. An excerpt weighted towards active compounds, which were near 3.3% of everything screened. Rule as the data show it: active = inhibition above about 30%; inactive = the rest.

SMILES	OTUD3 block	USP28 block
O=C(CCc1c[nH]c2ccccc12)Nc1ccc(N2CCOCC2)cc1	–	62
Cc1c(C(=O)NCc2ccc(Cl)cc2)sc2ncnc(N3CCCC3)c12	–	31
COc1ccccc1-c1nc(-c2nnn(Cc3cccc(F)c3)c2C)no1	–	56.3
Cc1cc(C)nc(NC(=O)c2ccco2)n1	–	–
Cc1cc(-c2nnc(SCC(=O)N3CCCc4ccccc43)o2)no1	–	–
C/C=C(/C)C(=O)O[C@H]1C=CC(=O)O[C@@H]1/C=C/C(O)C(C)O (some centres not stated)	–	–
C[C@H]1O[C@@H](c2ccc3c(c2O)C(=O)c2ccc(C[C@@](C)(O)CC(=O)O)c(O)c2C3=O)C[C@@H](O)[C@@H]1O	–	–
CCOc1ccc(-n2c(SCC(=O)Nc3ccc(C)cc3)nnc2-c2c[nH]c3ccccc23)cc1	–	–
O=C(Nc1ccnn1Cc1cccnc1)c1cccnc1Oc1ccccc1	–	–
O=C1COc2ccc(Br)cc2CN1Cc1ccccc1F	–	40
Cc1c(-c2noc(-c3ccccc3)n2)nnn1Cc1cccc(F)c1	–	–
NS(=O)(=O)c1ccc(CCNC(=O)COC(=O)c2cc(-c3ccc(Cl)cc3)nc3ccccc23)cc1	–	36.7
CC(C)[C@H]1CC[C@@]2(CO2)[C@H]2C(=O)OCC(C(=O)O)=C[C@H]12	55	71
O=C1C=C(O)c2c(O)cccc2C1=O	–	51
Cn1c(COc2cccc3cccnc23)nnc1SCC(=O)c1ccc(Cl)cc1Cl	–	37
O=C(Cn1ncc2ccccc21)Nc1ccc(Br)cn1	–	39
Cc1cc(C)c(NC(=O)CCc2c[nH]c3ccccc23)c(Cl)c1	–	–
CCOc1ccc(C(=O)CN2C(=O)c3ccccc3OC(C)C2=O)cc1 (configuration not stated)	–	–
COc1ccc(CC(=O)Nc2cccn3c(C)nnc23)c(Cl)c1	–	–
O=c1[nH]c2ccccc2c(=O)n1CCc1nc(-c2ccncc2)no1	–	–
C[C@]12C(=O)N(c3ccccc3C(=O)NCC3CCCO3)C(=O)N1CCc1c2[nH]c2ccccc12 (some centres not stated)	–	–
Cn1c(O)c(C2=Nc3ccccc3SC(c3ccc(O)cc3)C2)c(=O)n(C)c1=O (configuration not stated)	–	–
N#Cc1ccc(/C=C/c2nc3ccccc3n2Cc2ccc(F)cc2)cc1	–	–
O=C(C1CCCN(S(=O)(=O)N2CCCCC2)C1)N1CCN(c2ccccc2)CC1 (configuration not stated)	–	–
Cc1ccc(Cl)cc1-n1nnc(C(=O)Nc2ccccc2)c1C	–	–
SMILES	OTUD3 block	USP28 block
COc1ccc(OC)c(-c2cc(C(=O)Nc3c(C)nn(Cc4ccccc4)c3C)no2)c1	–	80
CCc1nnc2c(NC(=O)Cc3ccc(OC)c(Cl)c3)cccn12	–	47
COc1ccc(C2=C(NCCc3ccc(S(N)(=O)=O)cc3)c3ccccc3C2=O)cc1	–	31
Cc1ccc(S(=O)(=O)Nc2ccc3[nH]cc(Cl)c3c2)cc1	–	44.3
CC(C)CN1C[C@@]23CN(C(=O)c4ccccn4)C[C@@H](C[C@@H]2S1(=O)=O)O3	–	–
NC(=O)c1nc(-c2ccc(OCc3ccccc3)cc2)nc2c1[nH]c(=O)n2-c1ccc2c(c1)OCO2	–	–
O=C(NCCn1ncc2c(=O)n(Cc3cccc(Cl)c3)cnc21)c1ccco1	–	–
O=C(CN1C(=O)c2ccccc2OC(c2ccccc2)C1=O)c1ccc(F)cc1 (configuration not stated)	–	–
O=C(CCC1CCCCC1)Nc1ccccc1C(=O)N1CCOCC1	–	34
CC(C)CC1NC(=O)C2CCCN2C1=O (configuration not stated)	33	51
Cc1ccc(-c2nc(-c3ccccc3)c(S(=O)(=O)CC(=O)Nc3ccc(C)c(C)c3)[nH]2)cc1	32	–
CC(=O)c1ccc(OCc2csc(-c3ccc(F)cc3)n2)cc1	–	30
Cc1ccc(NC(=O)CCc2ccc3nc[nH]c3c2)c(C)c1	–	–
Cc1nc(Sc2ccc3ccccc3c2)c2oc3ccccc3c2n1	–	–
c1cnc(N2CCN(c3ncnc4c3oc3ccccc34)CC2)nc1	–	–
CNc1cc(C(=O)N[C@H]2CC[C@]3(CCC(=O)N3)[C@@H](c3ccc(OC)c(OC)c3)C2)ccn1	–	–
Cc1cc(SCc2nnc(-c3ccc([N+](=O)[O-])c(C)c3)o2)c(C)cc1Cl	–	–
CNc1nc2c(c(=O)n1Cc1ccccc1)CCN(S(=O)(=O)c1cccc(F)c1)C2	–	–
COc1ccc(NC(=O)c2cc(-c3ccco3)on2)c(OC)c1	–	–
O=C(c1ccc(Cl)cc1)c1c[nH]cc1-c1c(F)cccc1Cl	–	–
CCc1ccccc1NC(=O)Cn1c(-c2ccccc2)nc2c(c1=O)CN(CC)CC2	–	–
C=C(CCC(C)(C)/C=C/CC/C(C)=C/COC(COP(=O)(O)O[C@@H]1OC(C(N)=O)[C@@](C)(O)[C@H](OC(N)=O)C1O[C@@H]1OC(CO[C@@H]2OC(CO)[C@H](O)[C@H](O)C2O)[C@H](O[C@@H]2OC(CO)[C@H](O[C@@H]3OC(C(=O)NC4=C(O)CCC4=O)[C@H](O)[C@H](O)C3O)[C@H](O)C2NC(C)=O)C(O)[C@@H]1NC(C)=O)C(=O)O)CC1C(=C)CCCC1(C)C (some centres not stated)	–	44.1
Cc1ccc(-c2nnc(NC(=O)c3ccco3)o2)cc1C	–	49
CCCCOc1ccccc1NC(=O)c1scc2c1CCCC2	–	–
COc1ccc(C)cc1NC(=O)COC(=O)CCCc1c[nH]c2ccccc12	–	–
SMILES	OTUD3 block	USP28 block
CC1Cc2cc(S(=O)(=O)NCCN3CCCCCC3)ccc2N1C(=O)C1CC1 (configuration not stated)	–	39
Cn1nc(-c2nc(Cc3ccccc3)no2)c2c1CCN(C(=O)COc1ccccc1)C2	–	–
Cc1c(OCc2ccccc2)noc1C1CCN(C(=O)C(C)C)CC1	–	·
CN(C)c1ccc(C2CC(c3c(O)n(C)c(=O)[nH]c3=O)=Nc3ccccc3S2)cc1 (configuration not stated)	–	51
CC(C)N1CC2CN(C(=O)c3ccccc3)CCN2Cc2ccccc21 (configuration not stated)	–	–
CC(NC(=O)C1=CCN(Cc2cccc(F)c2)CC1)c1ccccc1 (configuration not stated)	–	–
Cn1cccc1C(=O)NC1CC(=O)N(c2ccc3c(c2)OCO3)C1 (configuration not stated)	–	–
CCN1[C@H]2CCN(C(=O)CC3CC3)CC[C@@H]2Oc2ccccc2S1(=O)=O	–	–
O=C1c2ccccc2S(=O)(=O)N1Cc1ccc2nonc2c1	–	37
O=C(Nc1nc2c(s1)CN(C(=O)c1cc(-c3ccco3)on1)CC2)C1CC1	–	–
CCOc1cc(=O)c(C(=O)Nc2cccc(C#N)c2)nn1-c1ccccc1	–	–
CCOc1ccc(NC(=O)CS(=O)(=O)c2[nH]c(-c3cccc(OC)c3)nc2-c2ccccc2)cc1	–	–
COc1ccc(Cl)cc1C(=O)Nc1nnc2n1CCCS2	–	–
O=C(Cc1ccc2c(c1)OCO2)N1CCC(c2ccncc2)CC1	–	·
Cc1ccc(-c2ccc(SCc3nc(-c4ccc(C)cc4)no3)nn2)cc1	–	–
N#Cc1cccc(CN2CC[C@H]3[C@H]2CCN3S(=O)(=O)C2CC2)c1	–	–
O=C1CC(c2ccccc2)Cc2nc(Nc3cc(Cl)cc(Cl)c3)ncc21 (configuration not stated)	–	–
Cc1ccc(C(=O)Nc2cc3c4c(c2)C(C)C(=O)N4CCC3)cc1 (configuration not stated)	–	–
Cc1nc2nc(CNc3ccccc3)nn2c(C)c1Cl	–	47
O=C(Nc1ccccc1)c1nc(-c2cn(Cc3ccc(F)cc3)nn2)no1	–	37
